# Measured values reported in PubChem BioAssay (Tox21).
# Several values for one entry are separate records, joined by “and”; a condition that tells them apart may be missing. Equal entries are not always repeated. Inconclusive results are not listed. A call without a number means that no potency is given here. Activity calls are given as the source filed them. Unless noted, the call rests on the fitted dose curve; in most records, active means well fitted curve in the direction sought with a large enough effect in the repeat runs; inconclusive means weak or mixed curves; inactive means no such curve, though single readings can be large; an effect the other way counts as inactive or inconclusive.
# How the values were obtained:
# [1] = qHTS assay to identify small molecule antagonists of the retinoid acid receptor (RAR) signaling pathway - cell viability counter screen (AID 1159551); further: nearly all actives have a fitted effect of over 35% in size; further: potency means the concentration at half of the fitted maximal effect
# How it was run: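 Cells (C3RL4) are plated, incubated overnight, dosed with compound in DMSO, then given retinol at 1 uM final. After 6 h at 37 C, CellTiter-Glo is added and luminescence read following 30 min at room temperature.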
# [2] = qHTS assay to identify small molecule antagonists of the retinoic acid receptor (RAR) signaling pathway (AID 1159552; further: nearly all actives have a fitted effect of over 50% in size; further: potency means the concentration at half of the fitted maximal effect)
# How it was run: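 Using a RARE-driven luciferase construct in C3RL4 cells, retinol at 1 uM final provided the agonist stimulus while compounds were co-applied. After 6 hours at 37 C, luminescence was recorded to flag inhibitors of retinol signaling.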
# [3] = qHTS assay to identify small molecule agonists of the retinoic acid receptor (RAR) signaling pathway (AID 1159553); further: potency means the concentration at half of the fitted maximal effect
# How it was run: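 Seed C3RL4 reporter cells at 1,000 per well and incubate overnight at 37 C. Add compounds in DMSO, incubate 6 hr. Add luciferase reagent, wait 30 min at room temperature, read luminescence.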
# [4] = qHTS assay to identify small molecule antagonists of the estrogen related receptor (ERR) signaling pathway from Tox21 library - cell viability counter screen (AID 1224834); further: nearly all actives have a fitted effect of over 30% in size; further: potency means the concentration at half of the fitted maximal effect
# How it was run: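 ERR cells, 2,000/well; 6 h settle at 37 C/5% CO2; pin-tool compound transfer in DMSO; 17.5 h at 37 C; CellTiter-Fluor, 30 min; fluorescence intensity.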
# [5] = qHTS assay to identify small molecule antagonists of the estrogen related receptor (ERR) signaling pathway - cell viability counter screen (AID 1224818); further: series mostly up to about 46 µM
# How it was run: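 ERR cells, 2,000/well; 6 h settle at 37 C/5% CO2; compound pin transfer (DMSO); 17.5 h at 37 C; CellTiter-Fluor, 30 min, fluorescence read.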
# [6] = qHTS assay to identify small molecule agonists of the estrogen related receptor (ERR) signaling pathway (AID 1224820)
# How it was run: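 Luminescence readout (One-Glo, 30 min RT) from NTP-supplied ERR cell line exposed to compounds for 18 h at 37 C. Cells seeded 2,000 per well and pre-incubated 6 h before pin-tool compound transfer.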
# [7] = tested on: estrogen-related receptor alpha (ERRalpha) with PGC-1alpha coactivator, human; experiment: qHTS assay to identify small molecule antagonists of the estrogen related receptor signaling pathway with the pleiotropic PPARgamma coactivator (PGC) (AID 1224821; calls by dose curve;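 further: series mostly up to about 46 µM; lower luminescence signal means antagonism of PGC/ERR signalling; nearly all actives have a fitted effect of over 50% in size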)
# How it was run: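 PGC/ERR reporter cells; 6 h pre-incubation 37 C/5% CO2; pin-tool compound in DMSO, 18 h 37 C; One-Glo added, 30 min RT; luminescence read. qHTS antagonist mode.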
# [8] = qHTS assay to identify small molecule agonists of the estrogen related receptor signaling pathway with the pleiotropic PPARgamma coactivator (PGC) (AID 1224823)
# How it was run: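 Luminescence readout (One-Glo, 30 min RT) from PGC/ERR cell line treated 18 h at 37 C with pin-tool-delivered DMSO compound solutions; cells plated 6 h before dosing. Quantitative HTS format.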
# [9] = qHTS assay to identify small molecule antagonists of the estrogen related receptor (ERR) signaling pathway (AID 1224819;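 further: luminescence from an ERR-driven luciferase reporter measured with One-Glo reagent; series mostly up to about 46 µM; nearly all actives have a fitted effect of over 50% in size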)
# How it was run: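 qHTS in ERR cells, 2,000/well, 1536 format. Cpd (DMSO) added after 6 h settle, 18 h 37 C. One-Glo luminescence, 30 min RT.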
# [10] = qHTS assay to identify small molecule antagonists of the estrogen related receptor signaling pathway with the pleiotropic PPARgamma coactivator (PGC) cell viability counter screen (AID 1224822;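 further: series mostly up to about 46 µM; viability read after 17.5 h compound exposure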)
# How it was run: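 Multiplexed viability counter screen run in PGC/ERR cells treated with compounds for 17.5 h at 37 C; live-cell protease signal measured by CellTiter-Fluor fluorescence.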
compound,measurement,setting,value
CC1(C)C(=O)N(Br)C(=O)N1Br,Potency,[1],inactive
same,Potency,[2],inactive
same,Potency,[3],inactive
same,Potency,[4],inactive
CCOC(OCC)C(=O)c1ccccc1,Potency,[1],inactive
same,Potency,[2],inactive
same,Potency,[4],inactive
CCO[Si](C)(C)OCC,Potency,[1],inactive
same,Potency,[2],inactive
same,Potency,[4],inactive
CCCCCCCCCCCCCCCCCO,"activity change, negative = cytotoxicity",[1],0.141% [at 19 µM] (inactive)
same,"activity, negative = inhibition",[2],-5.96% [at 19 µM] (inactive)
same,"viability change, negative = cytotoxic",[4],0.981% [at 19 µM] (inactive)
C[Si](C)O[Si](C)C,Potency,[1],inactive
same,Potency,[2],inactive
same,Potency,[4],inactive
CCCCOCC,Potency,[1],inactive
same,Potency,[2],inactive
same,Potency,[4],inactive
Cc1cncc(C)c1,Potency,[1],inactive
same,Potency,[2],inactive
same,Potency,[4],inactive
O=c1cccc[nH]1,Potency,[1],inactive
same,Potency,[2],inactive
same,Potency,[4],inactive
CN1CCN(C2Cc3ccccc3Sc3ccc(Cl)cc32)CC1 (stereo not given),Potency,[1],inactive
same,Potency,[2],29.8 µM (active)
same,Potency,[5],inactive
same,outcome,[6],inactive
same,outcome,[7],inactive
same,outcome,[8],inactive
N[C@@H](CSSC[C@H](N)C(=O)O)C(=O)O,"activity change, negative = cytotoxicity",[1],-1.26% [at 0.349 µM] (inactive)
same,"activity, negative = inhibition",[2],36.8% [at 0.349 µM] (inactive)
same,"viability change, negative = cytotoxic",[4],4.71% [at 0.349 µM] (inactive)
SCCCCCCCCS,Potency,[1],inactive
same,Potency,[2],inactive
same,Potency,[3],inactive
same,Potency,[4],inactive
Clc1nc2ccccc2s1,Potency,[1],inactive
same,Potency,[2],inactive
same,Potency,[4],inactive
CCCCCCCC/C=C\CCCCCCCC(=O)NCc1ccc(O)c(OC)c1,Potency,[1],inactive
same,Potency,[2],inactive
same,Potency,[5],inactive
same,Potency,[9],inactive
same,outcome,[6],inactive
same,Potency,[10],inactive
same,outcome,[8],inactive
same,Potency,[4],inactive
CSc1ccc2c(c1)N(CCC1CCCCN1C)c1ccccc1S2 (stereo not given),Potency,[1],60.9 µM (active)
same,Potency,[2],24.2 µM (active) and 29.8 µM (active)
same,outcome,[6],inactive
same,Potency,[4],43.1 µM (active) and 33.5 µM (active)
O=C[C@H](O)[C@H](O)[C@H](O)CO,Potency,[1],inactive
same,Potency,[2],inactive
same,Potency,[4],inactive
OCCCc1cccnc1,Potency,[1],inactive
same,Potency,[2],inactive
same,Potency,[4],inactive
Clc1cc(Cl)c(-c2c(Cl)c(Cl)cc(Cl)c2Cl)cc1Cl,Potency,[1],inactive
same,Potency,[2],inactive
same,Potency,[4],inactive
CCc1c(Br)c(Br)c(Br)c(Br)c1Br,Potency,[1],inactive
same,Potency,[2],inactive
same,Potency,[4],inactive
CCOB(OCC)OCC,Potency,[1],inactive
same,Potency,[2],inactive
same,Potency,[4],inactive
Cc1ccc(-n2[nH]c(C)c(N=Nc3cccc(-c4cccc(C(=O)O)c4)c3O)c2=O)cc1C,Potency,[1],inactive
same,Potency,[2],inactive
same,Potency,[3],29.8 µM (active)
same,Potency,[4],29.8 µM (active)
CCCCCCCCCCCC(=O)N(CC)CC,Potency,[1],inactive
same,Potency,[2],inactive
same,Potency,[3],inactive
same,Potency,[4],inactive
CN1CN(C)CN(C)C1,Potency,[1],inactive
same,Potency,[2],inactive
same,Potency,[4],inactive
OCCN1CN(CCO)CN(CCO)C1,Potency,[1],inactive
same,Potency,[2],inactive
same,Potency,[4],inactive
Cc1cccc(C)n1,Potency,[1],inactive
same,Potency,[2],inactive
same,Potency,[4],inactive
NCCCCCCNCCCCCCN,Potency,[1],inactive
same,Potency,[2],inactive
same,Potency,[3],inactive
same,Potency,[4],inactive
CC(=O)c1ccccc1N,Potency,[1],inactive
same,Potency,[2],inactive
same,Potency,[4],inactive
Clc1ccc(C(c2ccccc2Cl)C(Cl)Cl)cc1 (stereo not given),Potency,[1],inactive
same,Potency,[2],54.5 µM (active)
same,Potency,[5],inactive
same,Potency,[4],inactive
C=CC(=O)OCCN(CC)CC,Potency,[1],inactive
same,Potency,[2],inactive
same,Potency,[4],inactive
CCCCCCCOC(=O)c1ccccc1C(=O)OCCCCCCC,Potency,[1],inactive
same,Potency,[2],inactive
same,Potency,[4],inactive
O=C1C=CC(=O)N1c1ccccc1,Potency,[1],30.6 µM (active)
same,Potency,[2],6.11 µM (active)
same,Potency,[4],43.3 µM (active)
